In the library only some 13% were active in any assay of this set; here they are far more common.
USP8 block: inhibitors of human USP8 deubiquitinase; hit rate 4.2% among 47,000; purified USP8, Ub-rhodamine cleavage fluorescence, 30 min; inhibition, % at 20 µM
OTUD3 inh: human OTUD3 deubiquitinase inhibition | Q5T2D3 | purified OTUD3, Ub-rhodamine fluorescence, 2 h | inhibition, % at 25 µM | hit rate 0.7% among 47,000
USP28 inh: blocks human USP28 ubiquitin-rhodamine cleavage; Q96RU2; purified USP28, Ub-rhodamine cleavage fluorescence, 30 min; inhibition, % at 25 µM; hit rate 3% among 47,000; AID 1645857
USP30 inh: inhibitors of human USP30 deubiquitinase | Q70CQ3 | purified USP30, Ub-rhodamine cleavage fluorescence | inhibition, % at 25 µM | hit rate 5.3% among 47,000 | AID 1645860
Target sequence (Q70CQ3 whole entry, looked up): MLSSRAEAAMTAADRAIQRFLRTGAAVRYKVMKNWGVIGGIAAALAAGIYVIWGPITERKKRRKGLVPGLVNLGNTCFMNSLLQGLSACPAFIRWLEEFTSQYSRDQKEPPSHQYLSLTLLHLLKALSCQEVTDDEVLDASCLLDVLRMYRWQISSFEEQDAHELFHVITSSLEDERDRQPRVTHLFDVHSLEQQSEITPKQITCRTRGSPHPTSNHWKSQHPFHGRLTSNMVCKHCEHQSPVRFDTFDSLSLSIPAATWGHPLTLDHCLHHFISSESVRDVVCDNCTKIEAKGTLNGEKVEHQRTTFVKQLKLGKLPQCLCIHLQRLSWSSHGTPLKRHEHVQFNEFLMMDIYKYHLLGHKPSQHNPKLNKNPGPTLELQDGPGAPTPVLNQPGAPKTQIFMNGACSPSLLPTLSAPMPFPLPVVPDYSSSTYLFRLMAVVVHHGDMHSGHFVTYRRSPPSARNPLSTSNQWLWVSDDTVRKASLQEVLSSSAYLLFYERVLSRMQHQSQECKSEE
USP17 inh: inhibitors of human USP17 deubiquitinase. A8MUK1. purified USP17, Ub-rhodamine cleavage fluorescence, 3 h. inhibition, % at 50 µM. hit rate 6.5% among 47,000. AID 1645855
Large screens that a line does not name were inactive. Cut-off read from the data, not from the text of the source: active = inhibition above about 30%; inactive = the rest.

CCOC(=O)c1cnc(Nc2ccccc2OC)c2ccccc12	none
O=C(Nc1ccccc1Cl)C1Cc2ccccc2CN1C(=O)c1ccccc1 (configuration not stated)	USP8 block 36
Cc1ccc(NC(=O)CSC2=NC3(CCCCC3)Nc3ccccc32)cc1	USP8 block 38
Cc1cccc(N2CCN(C(=O)C3CCN(c4nc5cccnc5s4)CC3)CC2C)c1 (configuration not stated)	none
O=C(c1ccccc1)C1CCN(C(=O)c2cccc(C(F)(F)F)c2)CC1	none
CCC(C)NS(=O)(=O)c1c(C)[nH]c(C)c1-c1nnc(C2CCC2)o1 (configuration not stated)	none
Cc1cc2cc(CNC(=O)Cc3cccc4ccccc34)ccc2[nH]1	USP17 inh 39.5
CCOC(=O)N1CCN(C(=O)c2cnn3c(C(F)(F)F)cc(-c4ccccc4)nc23)CC1	none
O=C(COc1ccc(N2CC(C(=O)NCc3ccc4c(c3)OCO4)CC2=O)cc1)Nc1ccc(Cl)cc1 (configuration not stated)	USP17 inh 36.1
O=C(Nc1ccc(F)c(F)c1)c1cnc2ccccc2n1	none
Cc1cccc(C)c1NC(=O)CC1SC(N2CCOCC2)=NC1=O (configuration not stated)	none
CC(Oc1ccccc1)c1nnc(SCC(=O)c2ccc(F)cc2)n1C (configuration not stated)	none
COC1=CC(=O)c2c(O)c3c(c(C)c2C1=O)C[C@@]1(O)[C@H](O[C@H]2CC[C@H](O[C@H]4C[C@@](C)(O)[C@H](OC(=O)c5c(C)ccc(C)c5O)[C@H](C)O4)[C@@H](C)O2)C(=O)C(C(C)=O)=C(O)[C@@]1(O)C3=O	OTUD3 inh 53.3, USP28 inh 62.7
COc1ccc(-n2nc(C)c3c2NC(=O)CC3C(=O)c2ccc(Cl)s2)cc1 (configuration not stated)	none
Cc1c(C(=O)NCc2ccc(Cl)cc2)sc2ncnc(N3CCCC3)c12	USP28 inh 31, USP30 inh 43
CCOC(=O)c1ccc(NC(=O)C2CCCN(S(=O)(=O)N3CCCCCC3)C2)cc1 (configuration not stated)	USP17 inh 41.0
COCC(=O)N1CCC([C@@H]2C[C@H](C(F)(F)F)n3nc(C(C)(C)C)cc3N2)CC1	USP17 inh 51 (no result: USP28 inh, USP30 inh)
O=C1c2c(O)cc(O)cc2OC(c2ccc(O)c(O)c2)C1O (configuration not stated)	OTUD3 inh 62, USP28 inh 56, USP30 inh 60, USP17 inh 65
O=C1C/C(=C\c2cccc([N+](=O)[O-])c2)Cc2ccccc21	USP30 inh 38.4
COc1ccccc1CNC(=O)CN1CC(C)Sc2ccccc21 (configuration not stated)	none
CCS(=O)(=O)N1CCOC2(CCCN(c3ncc(F)cn3)C2)C1 (configuration not stated)	none
Cc1cc(=O)n2c(n1)NC(N1CCCCC1)=NC2c1cccnc1 (configuration not stated)	none
COc1ccc2c(CCN=C(NC(=O)/C=C/c3cc(OC)c(OC)c(OC)c3)Nc3nc(C)cc(C)n3)c[nH]c2c1	none
O=C(CCc1nnc2n(CCc3ccccc3)c(=O)c3ccccc3n12)NCC1CCCO1 (configuration not stated)	none
O=C(c1cc(Cl)nc2ccccc12)N1CCc2ccccc2C1	USP8 block 33
COc1ccc(-c2nc3n(n2)C(c2cccc(O)c2)C2=C(CCCC2=O)N3)cc1 (configuration not stated)	USP17 inh 51
O=C(Nc1nc2c(s1)CCc1ccccc1-2)c1ccc(F)c(Cl)c1	none
CC(C)c1nc(SCc2nc3ccccc3c(=O)n2-c2ccccc2)c2ccccc2n1	none
COc1ccc(NC(=O)Cc2ccccc2)cc1S(=O)(=O)Nc1ccccc1Cl	none
COc1ccccc1NS(=O)(=O)c1ccc(NC(=O)Cc2ccc(Cl)cc2)cc1	USP17 inh 45
CC(=O)Nc1ccc(O)c(-c2nc3cc(C)ccc3o2)c1	USP17 inh 50.8
CC(CCc1ccccc1)NCc1c(C(=O)O)n(Cc2ccc(F)cc2)c2ccccc12 (configuration not stated)	USP28 inh 33.6
Cc1cc(-c2cnc(NCc3ccc(F)cc3)nc2-c2ccco2)on1	USP8 block 35, USP17 inh 33
Cc1nc(NC(=O)c2ccc(F)cc2)nc2cc3c(cc12)OCO3	USP17 inh 36.3
Cc1cc(Cl)ccc1NC(=O)c1cc(-c2cccnc2)n[nH]1	USP28 inh 93, USP17 inh 67
CN1CCN(C(=O)c2cc(-c3csc(-c4cnccn4)n3)n3ccccc23)CC1	none
COc1ccc(/C=N/OCc2nc3c4c(ncn3n2)Oc2c(c(C)nn2-c2ccccc2)C4c2ccco2)cc1 (configuration not stated)	USP30 inh 42
Cc1cc(N2CCOCC2)nc2ccc(NC(=O)CC3CCCC3)cc12	none
O=S(=O)(c1ccccc1)c1cnc2ccccc2c1N1CCCCC1	USP30 inh 31
Cc1cccc(O)c1-c1nc2c(-c3nc4c(C(=O)O)cccc4o3)cccc2o1	OTUD3 inh 33, USP17 inh 47
O=C(Nc1nnc(-c2ccc(Br)cc2)o1)C(c1ccccc1)c1ccccc1	none
CCc1ccccc1NC(=O)Cn1c(N2CCCC2)nc(C)cc1=O	none
Cc1ccc(N(C)S(=O)(=O)C2CCS(=O)(=O)C2)cc1 (configuration not stated)	USP30 inh 31
O=C(CSc1nnc2ccc(-c3ccc4c(c3)OCO4)nn12)NCC1CCCO1 (configuration not stated)	USP30 inh 42 (no result: USP17 inh)
N#Cc1c(C(F)(F)F)cc(-c2ccccc2)nc1N1CCOCC1	USP17 inh 30
CCN1CCCC1CN(Cc1cc2cc(OC)ccc2[nH]c1=O)C(=O)Nc1ccccc1Cl (configuration not stated)	USP17 inh 49
Cc1cc(S(=O)(=O)N2CCC(c3c(C)[nH]c4ccccc34)CC2)ccc1F	none
COc1ccc(/C=C2\CC(=O)c3ccccc3C2)c(OC)c1	none
COc1ccc(Cl)c(NC(=O)C2CC(=O)Nc3cc(C)nn32)c1 (configuration not stated)	none
CCc1ccc(-c2c3c4n(c(-c5ccc(C)cc5)cn4c2C(=O)Nc2ccc(Cl)cc2)CCCC3)cc1	none
Cc1cccc(NC(=O)CNC(=O)c2ccc(-c3noc(C4CCCC4)n3)cc2)c1C	USP30 inh 35, USP17 inh 32
CC(C)c1nc2sc3c(NCc4ccco4)ncnc3c2c2c1CCC2	USP28 inh 63
Cc1oc2ncnc(Oc3ccc(F)cc3)c2c1C	USP30 inh 41.2
CC(=O)Nc1ccc(S(=O)(=O)N2CCCC(C(=O)NCCc3ccc(O)cc3)C2)cc1 (configuration not stated)	none
COc1ccc(NC(=O)CN2C(=O)c3ccccc3Sc3ccc(C(=O)N4CCCC4)cc32)cc1OC	USP17 inh 55
CCn1cc(C(=O)NCc2ccc(F)cc2F)c(=O)c2ccc(C)nc21	USP17 inh 41
COc1ccc(Cc2nnc(NC(C)c3ccccc3)[nH]c2=O)cc1 (configuration not stated)	USP8 block 67.2
